Several values for one entry are separate records, joined by “and”; a condition that tells them apart may be missing. Equal entries are not always repeated. Results filed as inconclusive are left out. Values without a mark were called inactive. Activity calls are given as the source filed them. The call rests on the fitted dose curve; in most records, active means well fitted curve in the direction sought with a large enough effect; inconclusive means small, poorly fitted or top-dose-only effect, or another doubt; inactive means no such curve, though single readings can be large; an effect the other way counts as inactive or inconclusive. Non-standard residues stand in square brackets, D forms with d. Residues, ends and D or L forms follow the SMILES beside them. *: point of attachment. Sta = CC(C)C[C@H](N)[C@@H](O)CC(=O)O; Isovaleryl = CC(C)CC(=O)*
How the values were obtained:
[1] = target: Cellular tumor antigen p53 (Homo sapiens) (UniProt P04637); experiment: Primary qHTS for small molecule compounds that upregulate eGFP-tagged delta133p53alpha (in N-terminal) cells. (AID 2060322); details: NCI-H358 eGFP-delta133p53alpha fluorescence, 24 h; activation: hits give high values; further: nearly all actives have a fitted effect of over 75% in size;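 on activation: 0% = DMSO vehicle and 100% = reference activator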
Chain of Cellular tumor antigen p53 (Homo sapiens) (P04637 whole entry, looked up): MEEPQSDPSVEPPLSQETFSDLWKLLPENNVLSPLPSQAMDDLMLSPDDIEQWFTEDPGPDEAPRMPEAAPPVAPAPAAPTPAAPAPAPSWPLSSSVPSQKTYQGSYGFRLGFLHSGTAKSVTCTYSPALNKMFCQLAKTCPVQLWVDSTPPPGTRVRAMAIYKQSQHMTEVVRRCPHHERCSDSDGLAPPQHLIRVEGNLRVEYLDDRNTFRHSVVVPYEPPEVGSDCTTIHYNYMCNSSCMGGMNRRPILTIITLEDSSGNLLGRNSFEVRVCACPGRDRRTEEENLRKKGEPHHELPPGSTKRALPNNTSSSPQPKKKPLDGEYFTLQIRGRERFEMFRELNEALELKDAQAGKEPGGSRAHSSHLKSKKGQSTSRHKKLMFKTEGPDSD
Outline: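 NCI-H358 cells pre-induced 24 h with 10 ng/ml doxycycline to express N-terminal eGFP-delta133p53alpha, then dosed 24 h at 37C without doxycycline; fixed, Hoechst-stained, GFP intensity by laser scanning cytometry, normalized to DMSO (0%) and 57.5 uM 5-azacytidine (100%).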

[2] = BET inhibitor-based combinations targeting novel dependencies in MECOM-rearranged (r) AML: SET-2 cell line (AID 2202231); details: SET-2 AML cells viability, CellTiter-Glo luminescence, 48 h; viability: hits give low values, concentration not given here; further: nearly all actives have a fitted effect of over 35% in size;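 on viability: plate controls were DMSO treated cells for no effect and wells without cells for full effect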
Outline: (§1)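 Each compound was tested at eleven concentrations on cells seeded at 500/well. After two days' incubation, ATP-based luminescence reported viability; responses relative to DMSO and blank wells yielded AUC and cell-line-centred Z-AUC.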

[3] = BET inhibitor-based combinations targeting novel dependencies in MECOM-rearranged (r) AML: OCI-AML3 cell line (AID 2202232); details: CellTiter-Glo luminescence, 48 h; Potency: OCI-AML3 viability; series mostly up to 46 µM; further: nearly all actives have a fitted effect of over 35% in size
Outline: as §1

[4] = BET inhibitor-based combinations targeting novel dependencies in MECOM-rearranged (r) AML: HNT-34 cell line (AID 2202234); details: HNT-34 AML viability, CellTiter-Glo luminescence, 48 h; series mostly up to 46 µM; further: nearly all actives have a fitted effect of over 35% in size
Outline: (§2)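 First, 500 cells per well were seeded; next, drugs were pinned as 11-point doses; then plates sat 48 hr in the incubator; finally CellTiter-Glo was added and luminescence read, with AUC and Z-AUC computed.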

[5] = BET inhibitor-based combinations targeting novel dependencies in MECOM-rearranged (r) AML: UCSD-AML1 cell line (AID 2202235); details: UCSD-AML1 AML cells viability, CellTiter-Glo, 48 h; series mostly up to 46 µM; further: nearly all actives have a fitted effect of over 40% in size
Outline: as §2

[6] = BET inhibitor-based combinations targeting novel dependencies in MECOM-rearranged (r) AML: AML-191 cell line (AID 2202236; further: nearly all actives have a fitted effect of over 35% in size); details: AML-191 viability, CellTiter-Glo luminescence, 48 h; series mostly up to 46 µM
Outline: as §1

[7] = BET inhibitor-based combinations targeting novel dependencies in MECOM-rearranged (r) AML: AML-194 cell line (AID 2202237; further: nearly all actives have a fitted effect of over 40% in size); details: AML-194 (MECOM-r AML) viability, CellTiter-Glo, 48 h; series mostly up to 46 µM
Outline: as §1

[8] = BET inhibitor-based combinations targeting novel dependencies in MECOM-rearranged (r) AML: MV-4-11 cell line (AID 2202233); details: MV-4-11 AML viability, CellTiter-Glo luminescence, 48 h; series mostly up to 46 µM; further: nearly all actives have a fitted effect of over 45% in size
Outline: as §2
Potency means the concentration at half of the fitted maximal effect.

SMILES	activation [1]	viability [2] [%]	Potency [3]	Potency [4]	Potency [5]	Potency [6]	Potency [7]	Potency [2]	Potency [8]	Potency [1]
NC(=O)c1ccc(-c2nc(-c3ccc4c(c3)OCO4)c(-c3ccccn3)[nH]2)cc1	-10.5%	112	inactive	inactive	inactive	inactive	inactive	–	–	–
O=C(Nc1cccc(Cl)c1)Nc1ncc(CCNc2ncnc3ccsc23)s1	-7.26%	–	0.166 µM (active)	inactive	inactive	–	–	20.9 µM (active)	–	–
CC(=O)OC[C@@H]1O[C@@H](n2ccc(=O)[nH]c2=O)[C@H](OC(C)=O)[C@H]1OC(C)=O	5.73%	108	inactive	inactive	inactive	inactive	inactive	–	–	–
Cc1c(CCOc2ccc(C(=O)O)cc2)c2cc(Cl)ccc2n1C(c1ccccc1)c1ccccc1	-25%	114	inactive	–	inactive	inactive	inactive	–	inactive	–
NC(=O)c1ncn([C@@H]2O[C@H](CO)[C@@H](O)[C@H]2O)c1N	-7.53%	114	inactive	inactive	inactive	inactive	inactive	–	–	–
COc1cccc2c1C(=O)c1c(O)c3c(c(O)c1C2=O)C[C@@](O)(C(=O)CO)C[C@@H]3O[C@H]1C[C@H](N)[C@H](OC2CCCCO2)[C@H](C)O1 (stereo partly drawn)	3.12%	–	0.186 µM (active)	–	209 nM (active) and 263 nM (active)	118 nM (active) and 372 nM (active)	332 nM (active) and 296 nM (active)	1.32 µM (active) and 833 nM (active)	18.6 nM (active) and 74.2 nM (active)	–
CC(C)CC(=O)N[C@H](C(=O)N[C@H](C(=O)N[C@@H](CC(C)C)[C@@H](O)CC(=O)N[C@@H](C)C(=O)N[C@@H](CC(C)C)[C@@H](O)CC(=O)O)C(C)C)C(C)C (Isovaleryl-VV[Sta]A[Sta]-OH)	-1.4%	117	inactive	inactive	inactive	–	–	–	–	–
Cn1c(=O)c(F)c(Nc2ccc(I)cc2F)c2c(=O)n(C[C@@H](O)CO)cnc21	15.6%	–	0.0059 µM (active)	0.0833 µM (active)	1.32 µM (active)	–	–	16.6 µM (active)	–	–
NC(N)=NC(N)=NCCc1ccccc1	-18.4% and -5.97%	–	16.6 µM (active)	inactive	inactive	inactive	inactive	13.2 µM (active)	–	–
COc1ccc(CC2=NN3C([C@@H](CCc4ccccc4)[C@@H](C)O)=NC(C)C3C(=O)N2)cc1OC (stereo partly drawn)	-13.9%	101	7.42 µM (active)	18.6 µM (active)	inactive	16.6 µM (active)	inactive	–	–	–
Cn1c(=O)c(Oc2ccc(F)cc2F)cc2cnc(NC3CCOCC3)nc21	-33.7%	115	inactive	inactive	inactive	inactive	inactive	–	–	–
CC(C)Cn1cnc2c(N)nc3ccccc3c21	-10% and 13.9%	101	inactive	inactive	inactive	inactive	inactive	–	–	–
CC(C)(C)NC(=O)[C@H]1CC[C@H]2[C@@H]3CC[C@H]4NC(=O)C=C[C@]4(C)[C@H]3CC[C@]12C	-14.2% and -4.21%	98.4	inactive	inactive	inactive	inactive	inactive	–	–	–
O=C1c2cccc(O)c2C(=O)c2c(O)cc(CO)cc21	-5.26%	116	inactive	inactive	inactive	inactive	inactive	–	–	–
CN1CCCN=C1/C=C/c1cccs1	-2.82%	73.8	inactive	–	2.95 µM (active)	–	inactive	–	inactive	–
O=C(O)CSCC(=O)NC1CCSC1=O (stereo not drawn)	-13.1% and -8.37%	95.2	inactive	–	inactive	inactive	inactive	–	inactive	–
Cc1cccc(-c2[nH]c(C(C)(C)C)nc2-c2ccc3c(c2)OCO3)n1	-10.9%	–	3.72 µM (active)	–	–	6.61 µM (active)	6.61 µM (active)	16.6 µM (active)	2950 nM (active)	–
CC(C)[C@H](O)C(=O)N[C@@H](C)C(=O)N[C@@H]1C(=O)N(C)CCc2ccccc21	28.1%	117	inactive	–	inactive	–	inactive	–	inactive	–
N#CNC(=NCCCCCCOc1ccc(Cl)cc1)Nc1ccncc1	37.2%	–	0.0105 µM (active)	–	–	0.0186 µM (active)	–	13.2 µM (active)	37.2 nM (active)	–
CC1(C)CCC(C)(C)c2cc(NC(=O)c3ccc(C(=O)O)cc3)ccc21	-13% and 3.42%	80.9	inactive	1.66 µM (active)	inactive	0.0021 µM (active)	inactive	–	–	–
O=[N+]([O-])c1cncn1CCN1CCOCC1	-23.4%	112	inactive	inactive	inactive	inactive	inactive	–	–	–

SMILES	activation [1]	viability [2] [%]	Potency [3]	Potency [4]	Potency [5]	Potency [6]	Potency [7]	Potency [2]	Potency [8]	Potency [1]
COc1ccc(-c2oc3c(CC=C(C)C)c(O)cc(O)c3c(=O)c2O)cc1	-9.57%	97	inactive	inactive	inactive	inactive	inactive	–	–	–
COc1c(C)c2c(c(O)c1C/C=C(\C)CCC(=O)O)C(=O)OC2	7.34%	–	1.32 µM (active)	–	0.833 µM (active)	1.05 µM (active)	1.32 µM (active)	1.18 µM (active)	742 nM (active)	–
CC(=O)[C@H]1CC[C@H]2[C@@H]3CC=C4C[C@@H](O)CC[C@]4(C)[C@H]3CC[C@]12C	-3.95% and -16.2%	112	inactive	inactive	inactive	inactive	inactive	–	–	–
CN(C)CC/C=C1/c2ccccc2COc2ccc(CC(=O)O)cc21	-13%	121	inactive	–	–	inactive	inactive	–	inactive	–
CC(C)C[C@H](NC(=O)CNC(=O)c1cc(Cl)ccc1Cl)B(O)O	–	–	0.118 µM (active)	0.132 µM (active)	0.166 µM (active)	0.166 µM (active)	0.332 µM (active)	0.105 µM (active)	–	17.2 µM (active)
CN1c2cc(O)c(N=NC(N)=O)cc2CC1S(=O)(=O)O (stereo not drawn)	16.4%	89.9	inactive	–	inactive	inactive	inactive	–	–	–
O=NN(CCCl)C(=O)NC1CCCCC1	-3.35% and 3.74%	112	inactive	inactive	inactive	inactive	inactive	–	–	–
CC(S)C(=O)NCC(=O)O (stereo not drawn)	9.72%	114	8.33 µM (active)	inactive	–	–	inactive	–	–	–
O=C(O)c1ccc(-n2nc(-c3ccccc3O)nc2-c2ccccc2O)cc1	-1.69% and -24.7%	–	14.8 µM (active)	–	inactive	16.6 µM (active)	–	20.9 µM (active)	–	–
COc1cc2nccc(Oc3ccc(NC(=O)Nc4ccc(F)cc4F)c(F)c3)c2cc1OC	5.39%	108	–	1.66 µM (active)	2.09 µM (active)	–	–	–	93.4 nM (active)	–
O=C(O)c1cn(-c2ccc(F)cc2)c2cc(N3CCNCC3)c(F)cc2c1=O	-9.7%	96.6	inactive	–	inactive	inactive	inactive	–	–	–
O=[N+]([O-])c1ccc(Nc2ccccc2-c2ccccc2)c2nonc12	–	–	–	23.5 µM (active)	inactive	20.9 µM (active)	–	20.9 µM (active)	26300 nM (active)	9.68 µM (active)
COc1ccc(Nc2nccc(NCCO)n2)cc1	25.6%	106	23.5 µM (active)	–	inactive	inactive	inactive	–	–	–
Cc1ccc(-n2nc(C(C)(C)C)cc2NC(=O)Nc2ccc(OCCN3CCOCC3)c3ccccc23)cc1	23.4%	102	18.6 µM (active)	–	inactive	18.6 µM (active)	inactive	–	–	–
CCc1cc(Nc2nccc(-c3c(-c4ccc(OC)c(C(=O)Nc5c(F)cccc5F)c4)nc4ccccn34)n2)c(OC)cc1N1CCC(N2CCN(S(C)(=O)=O)CC2)CC1	14.2% and 2.68%	113	inactive	–	10.5 µM (active)	11.8 µM (active)	11.8 µM (active)	–	–	–
CC(NCCc1ccc(O)cc1)C(O)c1ccc(O)cc1 (stereo not drawn)	-5.46%	112	inactive	–	–	inactive	–	–	–	–
COc1ccc(COc2cc3oc(=O)c4cc(C(C)O)ccc4c3cc2OC)cc1 (stereo not drawn)	0.91%	86.4	14.8 µM (active)	–	–	20.9 µM (active)	–	–	–	–
NNC(=O)c1ccncc1	-11.9% and -4.14%	110	inactive	inactive	inactive	inactive	inactive	–	–	–
CCCCCOC(=O)Nc1nc(=O)n([C@@H]2O[C@H](C)[C@@H](O)[C@H]2O)cc1F	-37.9%	110	inactive	inactive	inactive	–	inactive	–	–	–
Cc1cc2cc3c(C)cc(=O)oc3c(C)c2o1	-5.86% and 16.7%	111	inactive	inactive	inactive	inactive	inactive	–	–	–
COc1ccc(-c2ccc3cc(C(=O)O)ccc3c2)cc1C12CC3CC(CC(C3)C1)C2	-14.2% and 5.04%	111	0.0033 µM (active)	inactive	inactive	inactive	inactive	–	–	–

Reference: PubChem BioAssay (NCATS)
